# Experimental data: paper PMC11006913
# Where a chain is given by its changes, count along the chain named.
# What was measured:
# Assay in all cases: PBM; 200 nM protein, PBS
# Conditions in all cases: dsDNA, one strand shown
# [1] = molecular target: HOXB9 (Homo sapiens, UniProt P17482 171-250, T197M)
# [2] = molecular target: HOXC9 (Homo sapiens, UniProt P31274 178-260, K195R)
# [3] = molecular target: HOXA7 (Homo sapiens, UniProt P31268 116-202)
# [4] = molecular target: HOXC10 (Homo sapiens, UniProt Q9NYD6 254-340)
# [5] = molecular target: HOXB9 (Homo sapiens, UniProt P17482 171-250)
# [6] = molecular target: HOXC9 (Homo sapiens, UniProt P31274 178-260)
# [7] = molecular target: HOXC9 (Homo sapiens, UniProt P31274 178-260, R193K)
# [8] = molecular target: HOXA2 (Homo sapiens, UniProt O43364 129-215, R185K)
# [9] = molecular target: HOXC10 (Homo sapiens, UniProt Q9NYD6 254-340, K271E)
# [10] = molecular target: HOXB9 (Homo sapiens, UniProt P17482 171-250, R186Q)
# [11] = molecular target: HOXC9 (Homo sapiens, UniProt P31274 178-260, R222W)
# [12] = molecular target: HOXA7 (Homo sapiens, UniProt P31268 116-202, W177C)
# [13] = molecular target: HOXB6 (Homo sapiens, UniProt P17509 132-218)
# [14] = molecular target: VAX1 (Homo sapiens, UniProt Q5SQQ9 86-172)
# [15] = molecular target: T1, PAX4 (Homo sapiens, UniProt O43316 9-242, R200K)
# T1 sequence: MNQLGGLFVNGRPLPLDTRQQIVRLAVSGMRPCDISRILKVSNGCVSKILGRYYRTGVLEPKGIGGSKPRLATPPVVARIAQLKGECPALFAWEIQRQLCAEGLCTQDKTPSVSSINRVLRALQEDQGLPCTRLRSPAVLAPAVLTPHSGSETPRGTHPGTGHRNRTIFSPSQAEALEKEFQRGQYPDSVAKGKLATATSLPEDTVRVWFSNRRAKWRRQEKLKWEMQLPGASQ
# [16] = molecular target: T2, PAX4 (Homo sapiens, UniProt O43316 9-242)
# T2 sequence: T1 sequence with K192R
# [17] = molecular target: T3, PAX4 (Homo sapiens, UniProt O43316 9-242, R227W)
# T3 sequence: T1 sequence with K192R, R219W
# [18] = molecular target: T4, VENTX (Homo sapiens, UniProt O95231 78-163)
# T4 sequence: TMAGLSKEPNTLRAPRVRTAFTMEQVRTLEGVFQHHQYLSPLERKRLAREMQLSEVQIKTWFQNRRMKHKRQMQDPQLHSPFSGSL
# [19] = molecular target: HOXA2 (Homo sapiens, UniProt O43364 129-215, Y150S)
# [20] = molecular target: HOXA2 (Homo sapiens, UniProt O43364 129-215)
# Chain of HOXA2 (Homo sapiens, UniProt O43364 129-215) (O43364 129-215): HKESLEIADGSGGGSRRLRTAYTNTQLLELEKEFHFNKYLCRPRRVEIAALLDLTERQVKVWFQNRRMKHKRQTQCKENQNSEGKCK
# Chain of HOXC9 (Homo sapiens, UniProt P31274 178-260, R222W) (P31274 178-260 R222W): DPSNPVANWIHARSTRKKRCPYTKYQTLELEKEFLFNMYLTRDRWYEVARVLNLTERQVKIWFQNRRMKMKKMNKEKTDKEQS
# Chain of HOXB9 (Homo sapiens, UniProt P17482 171-250, R186Q) (P17482 171-250 R186Q): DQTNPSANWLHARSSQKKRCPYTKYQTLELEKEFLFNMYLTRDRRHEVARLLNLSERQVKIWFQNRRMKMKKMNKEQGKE
# Chain of HOXC10 (Homo sapiens, UniProt Q9NYD6 254-340, K271E) (Q9NYD6 254-340 K271E): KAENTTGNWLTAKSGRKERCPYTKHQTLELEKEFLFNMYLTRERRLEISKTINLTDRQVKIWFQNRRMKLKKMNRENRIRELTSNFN
# Chain of HOXC9 (Homo sapiens, UniProt P31274 178-260, K195R) (P31274 178-260 K195R): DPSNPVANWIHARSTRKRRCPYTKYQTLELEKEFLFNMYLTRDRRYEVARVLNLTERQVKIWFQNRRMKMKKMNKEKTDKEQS
# Chain of HOXC9 (Homo sapiens, UniProt P31274 178-260) (P31274 178-260): as the sequence (P31274 178-260 R222W) above, with W45R counted along it
# Chain of HOXC9 (Homo sapiens, UniProt P31274 178-260, R193K) (P31274 178-260 R193K): as the sequence (P31274 178-260 R222W) above, with R16K, W45R counted along it
# Chain of HOXB9 (Homo sapiens, UniProt P17482 171-250, T197M) (P17482 171-250 T197M): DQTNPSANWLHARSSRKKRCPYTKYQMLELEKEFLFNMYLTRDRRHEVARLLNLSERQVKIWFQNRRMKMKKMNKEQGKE
# Chain of HOXB6 (P17509 132-218): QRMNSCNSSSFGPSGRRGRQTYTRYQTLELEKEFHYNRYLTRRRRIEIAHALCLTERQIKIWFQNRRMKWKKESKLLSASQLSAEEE
# Chain of HOXB9 (Homo sapiens, UniProt P17482 171-250) (P17482 171-250): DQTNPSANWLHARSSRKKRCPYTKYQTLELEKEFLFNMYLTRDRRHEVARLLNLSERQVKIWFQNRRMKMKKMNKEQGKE
# Chain of VAX1 (Q5SQQ9 86-172): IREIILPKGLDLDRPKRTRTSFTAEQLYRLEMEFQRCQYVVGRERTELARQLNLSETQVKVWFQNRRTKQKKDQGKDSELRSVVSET
# Chain of HOXC10 (Homo sapiens, UniProt Q9NYD6 254-340) (Q9NYD6 254-340): as the sequence (Q9NYD6 254-340 K271E) above, with E18K counted along it
# Chain of HOXA7 (Homo sapiens, UniProt P31268 116-202) (P31268 116-202): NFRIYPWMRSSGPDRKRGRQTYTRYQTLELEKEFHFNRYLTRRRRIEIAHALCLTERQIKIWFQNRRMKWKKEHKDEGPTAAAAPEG
# Chain of HOXA7 (Homo sapiens, UniProt P31268 116-202, W177C) (P31268 116-202 W177C): as the sequence (P31268 116-202) above, with W62C counted along it
# Chain of HOXA2 (Homo sapiens, UniProt O43364 129-215, R185K) (O43364 129-215 R185K): as the sequence (O43364 129-215) above, with R57K counted along it
# Chain of HOXA2 (Homo sapiens, UniProt O43364 129-215, Y150S) (O43364 129-215 Y150S): as the sequence (O43364 129-215) above, with Y22S counted along it
sequence,measurement,setting,value
ACAATTAA,binding signal,[1],"10.1 upbm affinity estimate (log intensity, higher = more binding, comparable within an allelic series)"
same,binding signal,[2],"12.5 upbm affinity estimate (log intensity, higher = more binding, comparable within an allelic series)"
same,binding signal,[3],"11.6 upbm affinity estimate (log intensity, higher = more binding, comparable within an allelic series)"
same,binding signal,[4],"12.2 upbm affinity estimate (log intensity, higher = more binding, comparable within an allelic series)"
same,binding signal,[5],"11.8 upbm affinity estimate (log intensity, higher = more binding, comparable within an allelic series)"
same,binding signal,[6],"12.6 upbm affinity estimate (log intensity, higher = more binding, comparable within an allelic series)"
same,binding signal,[7],"12.5 upbm affinity estimate (log intensity, higher = more binding, comparable within an allelic series)"
same,binding signal,[8],"13.1 upbm affinity estimate (log intensity, higher = more binding, comparable within an allelic series)"
same,binding signal,[9],"12 upbm affinity estimate (log intensity, higher = more binding, comparable within an allelic series)"
same,binding signal,[10],"11.6 upbm affinity estimate (log intensity, higher = more binding, comparable within an allelic series)"
same,binding signal,[11],"11 upbm affinity estimate (log intensity, higher = more binding, comparable within an allelic series)"
same,binding signal,[12],"8.88 upbm affinity estimate (log intensity, higher = more binding, comparable within an allelic series)"
same,binding signal,[13],"11.9 upbm affinity estimate (log intensity, higher = more binding, comparable within an allelic series)"
ATTAATAG,binding signal,[1],"10.1 upbm affinity estimate (log intensity, higher = more binding, comparable within an allelic series)"
same,binding signal,[2],"12.7 upbm affinity estimate (log intensity, higher = more binding, comparable within an allelic series)"
same,binding signal,[3],"11.6 upbm affinity estimate (log intensity, higher = more binding, comparable within an allelic series)"
same,binding signal,[4],"12.2 upbm affinity estimate (log intensity, higher = more binding, comparable within an allelic series)"
same,binding signal,[5],"11.9 upbm affinity estimate (log intensity, higher = more binding, comparable within an allelic series)"
same,binding signal,[6],"12.6 upbm affinity estimate (log intensity, higher = more binding, comparable within an allelic series)"
same,binding signal,[7],"12.6 upbm affinity estimate (log intensity, higher = more binding, comparable within an allelic series)"
same,binding signal,[9],"12 upbm affinity estimate (log intensity, higher = more binding, comparable within an allelic series)"
same,binding signal,[14],"12.6 upbm affinity estimate (log intensity, higher = more binding, comparable within an allelic series)"
same,binding signal,[10],"11.7 upbm affinity estimate (log intensity, higher = more binding, comparable within an allelic series)"
same,binding signal,[11],"11.1 upbm affinity estimate (log intensity, higher = more binding, comparable within an allelic series)"
same,binding signal,[12],"9.03 upbm affinity estimate (log intensity, higher = more binding, comparable within an allelic series)"
same,binding signal,[13],"12 upbm affinity estimate (log intensity, higher = more binding, comparable within an allelic series)"
CAAATTAA,binding signal,[15],"11.8 upbm affinity estimate (log intensity, higher = more binding, comparable within an allelic series)"
same,binding signal,[16],"12.4 upbm affinity estimate (log intensity, higher = more binding, comparable within an allelic series)"
same,binding signal,[17],"11 upbm affinity estimate (log intensity, higher = more binding, comparable within an allelic series)"
CCCAATTA,binding signal,[18],"12.4 upbm affinity estimate (log intensity, higher = more binding, comparable within an allelic series)"
same,binding signal,[15],"11.6 upbm affinity estimate (log intensity, higher = more binding, comparable within an allelic series)"
same,binding signal,[16],"12.1 upbm affinity estimate (log intensity, higher = more binding, comparable within an allelic series)"
same,binding signal,[14],"12.7 upbm affinity estimate (log intensity, higher = more binding, comparable within an allelic series)"
same,binding signal,[17],"10.7 upbm affinity estimate (log intensity, higher = more binding, comparable within an allelic series)"
AATTAGTA,binding signal,[15],"11.7 upbm affinity estimate (log intensity, higher = more binding, comparable within an allelic series)"
same,binding signal,[16],"12.2 upbm affinity estimate (log intensity, higher = more binding, comparable within an allelic series)"
same,binding signal,[17],"11 upbm affinity estimate (log intensity, higher = more binding, comparable within an allelic series)"
same,binding signal,[13],"11.3 upbm affinity estimate (log intensity, higher = more binding, comparable within an allelic series)"
AATTAAGT,binding signal,[15],"11.6 upbm affinity estimate (log intensity, higher = more binding, comparable within an allelic series)"
same,binding signal,[16],"12.1 upbm affinity estimate (log intensity, higher = more binding, comparable within an allelic series)"
same,binding signal,[8],"12.8 upbm affinity estimate (log intensity, higher = more binding, comparable within an allelic series)"
same,binding signal,[17],"10.8 upbm affinity estimate (log intensity, higher = more binding, comparable within an allelic series)"
same,binding signal,[19],"10.8 upbm affinity estimate (log intensity, higher = more binding, comparable within an allelic series)"
same,binding signal,[20],"11.7 upbm affinity estimate (log intensity, higher = more binding, comparable within an allelic series)"
AATTAAAT,binding signal,[1],"10 upbm affinity estimate (log intensity, higher = more binding, comparable within an allelic series)"
same,binding signal,[2],"12.5 upbm affinity estimate (log intensity, higher = more binding, comparable within an allelic series)"
same,binding signal,[15],"11.8 upbm affinity estimate (log intensity, higher = more binding, comparable within an allelic series)"
same,binding signal,[16],"12.3 upbm affinity estimate (log intensity, higher = more binding, comparable within an allelic series)"
same,binding signal,[5],"11.8 upbm affinity estimate (log intensity, higher = more binding, comparable within an allelic series)"
same,binding signal,[6],"12.5 upbm affinity estimate (log intensity, higher = more binding, comparable within an allelic series)"
same,binding signal,[7],"12.6 upbm affinity estimate (log intensity, higher = more binding, comparable within an allelic series)"
same,binding signal,[9],"11.9 upbm affinity estimate (log intensity, higher = more binding, comparable within an allelic series)"
same,binding signal,[10],"11.5 upbm affinity estimate (log intensity, higher = more binding, comparable within an allelic series)"
same,binding signal,[11],"11.2 upbm affinity estimate (log intensity, higher = more binding, comparable within an allelic series)"
same,binding signal,[17],"11.1 upbm affinity estimate (log intensity, higher = more binding, comparable within an allelic series)"
CCAATTAC,binding signal,[5],"10.9 upbm affinity estimate (log intensity, higher = more binding, comparable within an allelic series)"
same,binding signal,[10],"10.6 upbm affinity estimate (log intensity, higher = more binding, comparable within an allelic series)"
CAATTAGA,binding signal,[14],"12.6 upbm affinity estimate (log intensity, higher = more binding, comparable within an allelic series)"
AATTAAGC,binding signal,[15],"11.7 upbm affinity estimate (log intensity, higher = more binding, comparable within an allelic series)"
same,binding signal,[16],"12.2 upbm affinity estimate (log intensity, higher = more binding, comparable within an allelic series)"
same,binding signal,[17],"10.9 upbm affinity estimate (log intensity, higher = more binding, comparable within an allelic series)"
